Pf growth 96h: P. falciparum growth inhibition at 96 hour, primary screen for plastid delayed-death inhibitors. P. falciparum luciferase reporter growth, 96 h. Potency, µM (doses to about 28.7 µM), inactives show at the top dose activity change, negative = inhibition, most hits filed as inhibitors. actives 6.9% (n = 320,000). AID 504834; further: potency means the concentration at half of the fitted maximal effect; on the % scale 0 is the no-effect control and ±100 the full control effect
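Plates of compound plus infected erythrocytes (2% hematocrit, 0.05% parasitemia final) incubate 96 hours, 37 C, 5% CO2. Detection reagent added; reduced luminescence from the parasites' luciferase reporter flags inhibition.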
Cycloheximide cs: counter-screen hit for Shiga toxin inhibitors, cycloheximide | max response, % | AID 2314 | actives 12% (n = 300,000) | cell reporter, cycloheximide protein synthesis inhibition counterscreen; in the data active means max response mostly above about 13%, no sharp cut-off; inactive means mostly below about 14%; further: read at 38.3 µM for the half of the compounds with a filed dose; 0% is about no effect
Pf growth 48h: P. falciparum growth inhibition at 48 hours (one generation). actives 5.9% (n = 310,000). P. falciparum luciferase growth in erythrocytes, 48 h. Potency, µM (doses to about 28.7 µM), for the others: at the highest dose activity change, negative = inhibition, actives largely listed as inhibitors; further: potency means the concentration at half of the fitted maximal effect; on the % scale 0 is the no-effect control and ±100 the full control effect
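First compound was added to culture medium, then infected red cells at 0.1% parasitemia and 2% hematocrit (final). After incubation at 37 C under 5% CO2, luciferase detection reagent was dispensed and light output recorded.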
Shiga toxin inh: Shiga toxin inhibition; Vero cells, Shiga toxin protein synthesis inhibition reporter; inhibition, % at 38.7 µM; actives 9.2% (n = 290,000); AID 2315; in the data active means inhibition mostly above about 28%, no sharp cut-off; inactive means mostly below about 43%; further: 0% is about no effect
NS1 inh: blocks influenza NS1 protein function. AID 2326. Potency, µM (series often up to 46.1 µM), for inactives: at the highest dose activity, positive = more growth. actives 0.4% (n = 270,000); calls by dose curve; further: potency means the concentration at half of the fitted maximal effect; actives are rising curves; nearly all actives have a fitted effect of over 50% in size
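Read-out: OD600 growth recovery of NS1-expressing budding yeast. Cells grown overnight at 30C in -URA glucose medium, washed, resuspended and diluted 1:100 in 2% galactose assay medium, pH 6.0. Same strain lacking NS1 served as positive control.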
An asterisk follows results filed as active; ? = inconclusive; / = no result given. Rows were chosen to be rich in hits. Some 21% of all compounds tested hit in one or more screens of this group. Unless noted, the call rests on the fitted dose curve; in most records, active means well fitted inhibition curve with a large enough effect; inconclusive means small, poorly fitted or top-dose-only effect, or another doubt; inactive means no such curve, though single readings can be large or run the other way.

SMILES	Pf growth 96h	Cycloheximide cs	Pf growth 48h	Shiga toxin inh	NS1 inh
O=C1c2cccc3c(N4CCCCC4)ccc(c23)C(=O)N1c1ccc(O)cc1	23.6%	18.4*	-19.5%	49.5	/
Cc1ccc(NC(=O)Cn2cccc2)cc1	22.2%	5.4	25.3%	20.3	/
CNc1ccc(Br)cc(C(=O)/C=C/c2cccc(OC)c2)c1=O	?	12.8*	?	-35.5	16.0%
O=C(Cn1cccc1C(=O)c1ccccc1)NCCC1=CCCCC1	0.0%	-0.8	-12.5%	8.8	/
CCCCCCCCCCCCCCCC[n+]1ccccc1	1.51µM*	/	3.79µM*	/	/
Cn1c(C(=O)N/N=C/c2ccccc2)cc2ccccc21	-8.6%	20.8*	55.9%	43.6	-15.3%
CC(=O)Nc1sc2c(c1C(c1ccc(F)cc1)N1CCOCC1)CCCC2 (stereo unspecified)	1.17µM*	-1.1	/	11.0	-10.9%
COCCCn1c(SCC(=O)NC2CCCC2)nnc1-c1ccncc1	54.0%	-4.0	14.8%	-3.2	-13.4%
COCCN(Cc1ccccc1)C(=O)c1ccc2c(=O)n3c(nc2c1)CCC3	10.7%	/	17.9%	/	/
C=CCOc1ccc(CNc2ccc(NC(=O)CCC)cc2)cc1OCC	11.7µM*	-3.0	14.7µM*	-8.6	6.3%
COc1ccc(S(=O)(=O)Nc2cc(Sc3ncn[nH]3)c(O)c3ccccc23)cc1	2.94µM*	41.8	/	42.5	-188.5%
Cc1ccc(OCC(=O)O)c(-n2nc3ccccc3n2)c1	-23.8%	1.3	7.9%	-14.8	-9.4%
c1ccc(CC2CCN(c3nc(N4CCOCC4)nc(N4CCOCC4)n3)CC2)cc1	/	/	/	/	-38.9%
C/C(=N\NC(=O)c1ccc([N+](=O)[O-])cc1)c1cccc([N+](=O)[O-])c1	?	10.8	27.3%	3.2	/
CCc1cccc2c(C(=O)COC(=O)c3ccccc3)c[nH]c12	175.2%	21.1*	198.9%	76.2*	0.9%
Cn1c(NC(=O)c2ccco2)c(-c2ccc(Cl)cc2)c(=O)c2ccccc21	/	-1.6	5.9%	-21.1	2.0%
Cc1ccc2nc(SCC(=O)c3ccc(O)cc3O)[nH]c2c1	?	46.5*	76.9%	49.2*	17.4%
CC1CCCCN1Cc1c(O)ccc2c(=O)c(-c3nc4ccccc4s3)c(N)oc12 (stereo unspecified)	1.04µM*	40.2*	0.828µM*	63.1*	-7.9%
CCC1(CC)NC(=O)N(CC(=O)OCC(=O)Nc2ccc(OC(F)(F)F)cc2)C1=O	0.4%	/	15.7%	/	/
O=C(CCC1CCCC1)NCc1cccs1	100.6%	25.8*	44.3%	99.5	-0.8%
COc1ccc(/C=C/C(=O)Oc2cccc(/C=N/NC(=O)Cc3ccc(Br)cc3)c2)cc1	?	48.6*	?	89.4*	1.1%
O=C(Nc1ccc2c(c1)CCC2)c1cnn2c1NC(c1ccco1)CC2C(F)(F)F (stereo unspecified)	/	51.8*	18.1%	90.0*	9.2%
Cc1ccccc1NS(=O)(=O)c1ccc(NC(=O)c2nc3ncccn3n2)cc1	?	-3.4	/	1.8	?
CS(=O)(=O)c1cccc(C(=O)Nc2ccc(S(=O)(=O)N3CCCCC3)cc2)c1	9.28µM*	/	?	/	/
NS(=O)(=O)c1cccc(NC(=O)Nc2ccccc2)c1	103.2%	10.9*	2.08µM*	26.3	-7.6%
SMILES	Pf growth 96h	Cycloheximide cs	Pf growth 48h	Shiga toxin inh	NS1 inh
Cc1oc(-c2ccccc2F)nc1CS(=O)(=O)CC(=O)N1CCOCC1	9.28µM*	-7.9	4.6%	6.4	8.5%
Cc1nc2ccccc2c(=O)n1/N=C/c1ccco1	?	10.8	34.5%	12.7	/
CCn1ccc(C(=O)Nc2ccccc2Cl)n1	15.4%	40.9*	-18.2%	63.3*	-5.0%
COC(=O)c1ccccc1NC(=O)c1cc(-c2ccc(C)cc2)on1	/	-0.4	13.7%	-3.7	-1.7%
CCOC(=O)N1CCN(S(=O)(=O)N2CCCC(C(=O)NC(C)c3ccccc3)C2)CC1 (stereo unspecified)	?	1.7	21.1%	-5.0	-20.4%
CCCc1nc2ccc(Br)cc2c(=O)n1-c1ccc([N+](=O)[O-])c(C(F)(F)F)c1	33.8%	9.7	11.7µM*	19.8	-0.5%
COc1ccc(C(=O)Nc2ccccc2)cc1NC(=O)c1cccs1	-20.8%	3.1	-10.5%	-10.0	-41.3%
Cc1ccnc(SCC(=O)Nc2sccc2C#N)n1	?	12.2*	37.6%	17.4	-3.8%
O=S(Cc1ccc(Br)cc1)Cc1nnc(SCc2ccc(Br)cc2)n1-c1ccccc1 (stereo unspecified)	?	-5.1	?	-12.1	?

Bioassay records (PubChem BioAssay)
